FXIa single inh – human FXIa protease inhibitors, primary screen, biochemical, single compound per well. purified human FXIa, fluorogenic AMC substrate cleavage. inhibition, % at 10 µM. actives 0.3% (n = 33,000). AID 687, 2007;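 active = inhibition above 40% in the primary screen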;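 also: 0% = enzyme without compound and 100% = blank wells lacking enzyme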
Target sequence (P03951 19-387 limits assumed): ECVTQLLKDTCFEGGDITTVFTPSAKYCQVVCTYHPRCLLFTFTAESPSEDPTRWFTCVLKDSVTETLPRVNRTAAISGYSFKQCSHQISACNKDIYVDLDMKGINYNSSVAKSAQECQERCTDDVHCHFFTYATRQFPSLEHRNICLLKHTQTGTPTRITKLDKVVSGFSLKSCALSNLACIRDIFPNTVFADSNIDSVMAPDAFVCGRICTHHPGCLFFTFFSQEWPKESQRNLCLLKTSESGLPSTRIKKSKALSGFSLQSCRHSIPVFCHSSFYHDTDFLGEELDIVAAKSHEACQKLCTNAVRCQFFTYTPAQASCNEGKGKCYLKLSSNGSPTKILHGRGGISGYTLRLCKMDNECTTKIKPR
Target sequence (P03951 388-625 limits assumed): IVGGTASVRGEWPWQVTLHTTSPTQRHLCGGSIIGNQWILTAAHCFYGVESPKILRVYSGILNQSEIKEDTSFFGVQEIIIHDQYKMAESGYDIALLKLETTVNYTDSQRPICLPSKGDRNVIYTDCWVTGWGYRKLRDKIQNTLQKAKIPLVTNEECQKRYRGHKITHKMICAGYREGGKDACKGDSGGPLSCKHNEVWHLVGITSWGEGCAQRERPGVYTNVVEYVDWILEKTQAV
FXIIa inh – human FXIIa protease inhibitors, primary screen, biochemical, single well; inhibition, % at 10 µM; purified human FXIIa, AMC substrate fluorescence, 2 h; AID 701, 2007; actives 0.2% (n = 33,000); Coagulation factor XII (Homo sapiens), P00748; in the data active = inhibition above about 30%;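 also: 0% = enzyme with vehicle only and 100% = no enzyme blank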
The depositor's hits bear a star; . = no result given. The sample as a whole holds a higher share of hits than the screen did.

SMILES | FXIa single inh | FXIIa inh
O=C1CC(N2CCN(c3ccccn3)CC2)C(=O)N1CC(c1ccccc1)c1ccccc1 (stereo not drawn) | 1.6 | 4.6
COc1cc(/C=c2\sc3n(c2=O)CCCN=3)ccc1O | 42.9* | 7.3
CCOC(=O)N1CCN(CC(=O)Nc2ccc(C)cc2)CC1 | 4.3 | 2.1
Cc1ccc(C(=O)n2nc(-c3cccnc3)nc2N)cc1 | 42.5* | 92.0*
FC(F)(F)c1cnc(Oc2ccccc2-c2nnco2)c(Cl)c1 | -4.2 | 6.9
Clc1ccccc1C(c1nnnn1Cc1ccco1)N1CCN(Cc2ccco2)CC1 (stereo not drawn) | -2.5 | 4.5
C1CNCCNCCNCCN1 | 0.6 | 4.2
O=C1C2C3C=CC(C3=C(c3ccccc3)c3ccccc3)C2C(=O)N1Cc1ccccc1 (stereo not drawn) | 5.9 | -2.7
CSc1nsc(SCC(=O)Nc2c(C)n(C)n(-c3ccccc3)c2=O)n1 | -4.8 | 5.7
Cc1ccc(C(=O)Nc2ccccc2C(=O)NC(C(=O)O)C(C)C)cc1 (stereo not drawn) | 9.6 | 3.8
O=C(CN1CCSCC1)N/N=C/c1ccc(F)c(F)c1 | 11.1 | 3.3
O=C1Nc2ccc(Br)cc2C1=Nc1ccc(-c2nnc3n2CCCCC3)cc1 | 5.4 | 13.4
Nc1nc(N2CCOCC2)cc(=O)[nH]1 | -0.1 | 5.3
CCCN(CCC)C(C(=O)Nc1cccc(OC)c1)c1ccccc1 (stereo not drawn) | 104.5* | -17.7
O=C(Nc1ccccc1C(=O)N1CCOCC1)c1ccc(F)cc1 | 46.7* | 4.8
NC(=O)C1CCCN(S(=O)(=O)c2ccc(Br)cc2)C1 (stereo not drawn) | -1.2 | -15.4
Cc1ccc(OCc2nnc(SCC(=O)NC3CCCCC3)n2C)cc1 | -8.1 | 19.3
O=C(NCc1ccccc1)c1c[nH]c2cc3c(cc2c1=O)OCCO3 | 4.1 | 9.1
CCc1ccc(NC(=O)CSc2nc3cc(C(=O)OC)ccc3c(=O)n2CC2CCCO2)cc1 (stereo not drawn) | 3.8 | 3.5
Cc1ccc(N(C(=O)c2ccccn2)C2(C(=O)NC3CCCC3)CCCCC2)cc1 | 42.5* | 6.2
CCc1ccc(NC(=O)Cn2nc(C(F)(F)F)c3c2CCC3)cc1 | 44.2* | 1.8
CC(=O)c1cc2c(cc1NC(=O)CN1CCCCCCC1)OCO2 | 32.7 | -13.7
CCCC(=O)N(CCc1ccc(OC)cc1)Cc1nc2ccccc2c(=O)[nH]1 | 2.5 | 12.6
N#CC1=C(N)SC(N)=C(C#N)C1c1cccc(O)c1 | 3.9 | 6.4
COc1cccc(-c2nc3ccccc3c(=O)o2)c1 | -2.0 | 30.1*
SMILES | FXIa single inh | FXIIa inh
Cn1c(SCC(=O)NC2CCCCC2)nnc1-c1cccc(N)c1 | 40.4* | -12.6
CCOC(=O)c1ccc(CC2S/C(=C(\C#N)C(C)=O)NC2=O)cc1 (stereo not drawn) | 2.8 | 13.2
O=S(=O)(Nc1ncn[nH]1)c1ccc(Cl)cc1 | 1.6 | 7.8
CCOC(=O)COc1ccc(S(=O)(=O)Nc2ccc(C)cc2)cc1 | 2.0 | 11.2
O=C(CSc1ncn[nH]1)NCCOc1ccccc1 | -2.4 | -1.2
Cc1ccc(-c2n[nH]c(=O)c3ccccc23)cc1S(=O)(=O)N(C)CCO | 17.8 | -12.7
COC(=O)c1sc(NC(=O)CSc2nncs2)c(C(=O)OC)c1C | -7.0 | 3.6
Cc1nnc(SCc2ccc3c(c2)OCO3)s1 | -6.6 | 9.6
COc1ccc(CN2C(=O)NC3(CCCCCC3)C2=O)cc1F | -3.7 | 2.9
CC(O)CNC(=O)c1ccc(-c2nn(C)c(=O)c3ccccc23)cc1 (stereo not drawn) | -1.6 | 4.7
COc1ccc(C2=CC(=O)OC3(CCCC3)O2)cc1 | 25.9 | -10.2
COc1ccc2c(c1)CCc1c(C(=O)Nc3c(C)nn(Cc4ccccc4)c3C)noc1-2 | 29.0 | -9.2
CCOCCCNS(=O)(=O)c1ccc(OC)c(Cl)c1Cl | 0.8 | 2.3
Cc1c(NC(=O)c2cc3ccccc3o2)c(=O)n(-c2ccccc2)n1C | 57.4* | 7.2

Source: PubChem (PCMD)
